Screening results (PubChem BioAssay)
NS1 inh: blocks influenza NS1 protein function; 270,000 tested, 0.4% active; Potency, µM (titrated, usually from 46.1 µM); calls by dose curve; further: actives are rising curves; nearly all actives have a fitted effect of over 50% in size
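A cell-based growth assay was used: compounds that relieve NS1-induced slow growth of budding yeast raise OD600. Assay medium was yeast nitrogen base with ammonium sulphate and -URA supplement, pH 6.0, with 2% galactose.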
Shiga toxin inh: blocks Shiga toxin action in Vero cells; Vero cells, Shiga toxin protein synthesis inhibition reporter; inhibition, % at 38.7 µM; 290,000 tested, 9.2% active; in the data active means inhibition mostly above about 28%, no sharp cut-off; inactive means mostly below about 43%
Cycloheximide cs: affects cycloheximide protein synthesis inhibition readout, counter-screen; cell reporter, cycloheximide protein synthesis inhibition counterscreen; max response, %; 300,000 tested, 12% active; in the data active means max response mostly above about 13%, no sharp cut-off; inactive means mostly below about 14%; further: read at 38.3 µM for the half of the compounds with a filed dose
AmpC detergent: inhibitors of E. coli AmpC beta-lactamase with detergent | AmpC hydrolysis of nitrocefin, absorbance 480 nm, 0.01% Triton | AID 485294 | Potency, µM (titrated, usually from 114 µM), most hits filed as inhibitors | P00811 | 370,000 tested, 0.041% active; further: nearly all actives have a fitted effect of over 25% in size
Target sequence (P00811 whole entry, looked up): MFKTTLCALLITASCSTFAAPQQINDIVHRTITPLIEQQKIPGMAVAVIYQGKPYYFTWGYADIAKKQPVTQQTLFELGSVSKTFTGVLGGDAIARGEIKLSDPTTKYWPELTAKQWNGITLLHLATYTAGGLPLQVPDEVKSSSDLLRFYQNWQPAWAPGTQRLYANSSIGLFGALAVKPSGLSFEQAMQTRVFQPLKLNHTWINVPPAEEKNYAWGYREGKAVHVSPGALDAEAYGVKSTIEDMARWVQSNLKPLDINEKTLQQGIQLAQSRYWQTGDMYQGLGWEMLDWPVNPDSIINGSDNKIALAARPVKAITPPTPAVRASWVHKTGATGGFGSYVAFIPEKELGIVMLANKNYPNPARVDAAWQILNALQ
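AmpC (5.3 nM in the dispensed reagent) in 20 mM phosphate pH 7.0 with 0.01% (detergent screen) or 0.0001% Triton X-100 was preincubated with compounds for 15 min at room temperature. Nitrocefin was then added from an 800 uM solution, and hydrolysis was followed at 480 nm.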
AmpC inh no detg: inhibitors of E. coli AmpC beta-lactamase without detergent; 330,000 tested, 0.52% active; Potency, µM (doses to about 57.1 µM), usual class: inhibitors; AID 485341; P00811; AmpC nitrocefin hydrolysis, absorbance 480 nm, 0.0001% Triton; further: nearly all actives have a fitted effect of over 20% in size
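20 mM phosphate pH 7.0 + 0.01% (detergent screen) or 0.0001% Triton X-100; 5.3 nM AmpC reagent; cpd preinc 15 min RT; nitrocefin (800 uM stock) to start; A480 q20 s × 4 min; Activity was normalised to no-enzyme and no-compound control wells.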
Each line names hits and unclear results; the compound was inactive in the other large screens. This is one part of a sample in which hits are shown more often than they occur. Unless noted, the call rests on the fitted dose curve; in most records, active means well fitted curve in the direction sought with a large enough effect; inconclusive means small, poorly fitted or top-dose-only effect, or another doubt; inactive means no such curve, though single readings can be large; an effect the other way counts as inactive or inconclusive.

CC(=O)c1ccc(NC(=O)Nc2cccc3ccccc23)cc1	Cycloheximide cs 27
CCOC(=O)c1sc(NC(=O)c2ccc(S(=O)(=O)N(C)C)cc2)nc1C	none
Cc1ccc(CN2C(=O)CCC2C(=O)NCCN(CC(C)C)CC(C)C)cc1 (stereo not drawn)	Cycloheximide cs 26
Cc1nc(SCC(=O)NC2(C#N)CCCC2)n(CC(C)C)c1C	none (no result: NS1 inh, Shiga toxin inh, Cycloheximide cs)
c1csc(-c2noc(CN3CCc4sccc4C3)n2)c1	Shiga toxin inh 39, Cycloheximide cs 34
CC1(C)CNC(=O)c2sc(NC(=O)c3ccccc3Cl)nc2C1	Cycloheximide cs 17
CO/N=C(\Cn1ncc(N2CCCC2)c(Br)c1=O)c1ccc(Cl)cc1	none
COc1ccccc1NC1=C(N2CCCCC2)C(=O)c2ccccc2C1=O	Cycloheximide cs 23
c1ccc(CNc2ncnc3nc[nH]c23)cc1	none
CCN(C(=O)c1ccc2c(=O)n3c(nc2c1)CCCCC3)c1cc(C)ccc1C	none (no result: NS1 inh, Shiga toxin inh, Cycloheximide cs, AmpC inh no detg)
NC(=S)N/N=C/c1ccc2cccc(OCc3ccccc3)c2n1	none
COc1ccc(C(c2c(O)cc(C)n(Cc3ccco3)c2=O)N2CCN(c3ccccc3)CC2)cc1 (stereo not drawn)	none (no result: NS1 inh, Shiga toxin inh, Cycloheximide cs, AmpC inh no detg)
COc1ccc2oc(-c3ccc(C)c(NC(=O)c4ccc(-c5ccccc5[N+](=O)[O-])o4)c3)nc2c1	none (no result: NS1 inh, Shiga toxin inh, Cycloheximide cs, AmpC inh no detg)
O=C(Nc1cccs1)Nc1cc(C(F)(F)F)ccc1Cl	none (no result: NS1 inh, Shiga toxin inh, Cycloheximide cs, AmpC inh no detg)
N/C(COc1cc(Cl)cc(Cl)c1)=N\O	none
CC(=O)Nc1ccc(NC(=O)Nc2cccc3ccccc23)cc1	none
CC(=O)Nc1cc2c3c(c1)CC(=O)N3CCC2	none
Nc1ccccc1C(=O)Nc1nccs1	Shiga toxin inh 61.7, Cycloheximide cs 44.7
CCc1ccccc1NC(=O)CNC(=O)c1cc(C2CC2)nn1-c1ccccc1	none (no result: NS1 inh, Shiga toxin inh, Cycloheximide cs)
Cc1ccc(N(CC(=O)NCc2ccco2)C(=O)CCC(=O)Nc2ccccn2)c(C)c1	Shiga toxin inh 34
O=C(Nc1ccccc1)Nc1c(F)cccc1F	Shiga toxin inh 43, Cycloheximide cs 41 (no result: NS1 inh)
CCC(=O)NNC(=S)NC(=O)c1ccc(C)cc1	Shiga toxin inh 51, Cycloheximide cs 31
CC(CNC(=O)Cn1ccc2cc(S(=O)(=O)N3CCCCCC3)ccc21)c1ccccc1 (stereo not drawn)	none (no result: NS1 inh, Shiga toxin inh, Cycloheximide cs, AmpC inh no detg)
CC(C)(C)NC(=O)c1ccc(COc2ccc(Cl)cc2Cl)o1	none
CCN(CC)c1ccc(/C=N\NC(N)=O)cc1	none
O=[N+]([O-])c1ccc(S(=O)(=O)N/N=C/c2cccs2)cc1	Shiga toxin inh 27.2, Cycloheximide cs 19.8
Cc1cccc(/C=N/NC(=O)c2ccc(Br)cc2)c1	Shiga toxin inh 69.5, Cycloheximide cs 34.5
CC(=O)Nc1ccc(-c2csc(NCc3ccccc3)n2)cc1	Shiga toxin inh 62, Cycloheximide cs 25
Nc1nonc1-c1noc(-c2ccccc2Br)n1	Shiga toxin inh 38, Cycloheximide cs 30
CCN(CC)c1ccc(/C=N/O)cc1	Cycloheximide cs 17 (no result: NS1 inh)
CC1(C)CC(=O)C2=C(C1)Nc1ccccc1NC2c1cc(Cl)ccc1O (stereo not drawn)	none
Cc1ccc(C2=N/C(=C/N3CCOCC3)C(=O)O2)cc1	Shiga toxin inh 68, Cycloheximide cs 50, AmpC detergent inconclusive
CC(C)c1nnc(NC(=O)COc2ccc3ccccc3c2)s1	none
C(=N\c1nccs1)/c1c[nH]c2ccccc12	none (no result: AmpC inh no detg)
S=C(Nc1ccccc1)N1N=C(c2cccs2)CC1c1cccs1 (stereo not drawn)	Shiga toxin inh 20
O=C(N/N=C/C(Br)=C/c1ccccc1)c1ccccc1F	Shiga toxin inh 86.4, Cycloheximide cs 34.3, AmpC detergent inconclusive
Cc1cccc(C2NC(=O)c3c(sc(C)c3C)N2)c1O (stereo not drawn)	none
CC(C)COc1ccc(-c2nnn(CC(=O)N3CCCC3)n2)cc1	Shiga toxin inh 58, Cycloheximide cs 23, AmpC detergent inconclusive
Cc1c(NC(=O)c2cc(Br)ccc2Cl)cccc1-n1cnnn1	none (no result: NS1 inh, Shiga toxin inh, Cycloheximide cs, AmpC detergent)
O=C(NCc1ccccc1)c1ccc2c(c1)nc1n2CCOC1	none (no result: NS1 inh, Shiga toxin inh, Cycloheximide cs, AmpC inh no detg)
CN(C)c1ccc(-c2sc(Nc3ccccc3)n[n+]2-c2ccc(F)cc2)cc1	Shiga toxin inh 50.4, Cycloheximide cs 35.9
C(=C\c1ccccc1)/C=N/Nc1nc2ccccc2s1	Shiga toxin inh 95, Cycloheximide cs 34, AmpC detergent inconclusive
Cc1ccc(C(=O)c2ccc(N3CCOCC3)c(F)c2)cc1	Shiga toxin inh 65.5, Cycloheximide cs 61.9
COc1ccccc1N=Nc1[nH]c2ccc(C)cc2c1O	Shiga toxin inh 32, Cycloheximide cs 22
Cc1cccc(-n2ncc3c(NCCc4ccc(S(N)(=O)=O)cc4)ncnc32)c1	AmpC detergent inconclusive
Cc1ccc(OCC(=O)Nc2ccncc2)c(C)c1	Cycloheximide cs 19.9
COc1cc(SC)ccc1C(=O)Nc1ccc(C)cc1C	Shiga toxin inh 106, Cycloheximide cs 47
O=C(NC(C(=O)c1ccccc1)n1c(=O)cc[nH]c1=S)c1ccccc1 (stereo not drawn)	Shiga toxin inh active, Cycloheximide cs 16
O=[N+]([O-])c1ccc(N/N=C/c2ccc(OCc3cccc4ccccc34)cc2)nc1	Cycloheximide cs 18 (no result: NS1 inh)
N#CCn1cnc2sc(-c3ccccc3)cc2c1=O	Cycloheximide cs 27
O=C1C(Cl)=C(Nc2cccc(O)c2)C(=O)N1Cc1ccccc1	AmpC detergent inconclusive (no result: NS1 inh)
CCOC(=O)c1sc(NNC(=O)c2ccc(C)cc2)nc1C	none
Oc1ccc2ccccc2c1/C=C\c1ccc2c(Br)cc(Br)c(O)c2n1	none (no result: Shiga toxin inh, Cycloheximide cs, AmpC detergent, AmpC inh no detg)
CCOc1cc([N+](=O)[O-])c2nc(N)sc2c1	none
O=C(NCc1ccccc1)c1cncc(Br)c1	none
CCn1c(NC(C)=O)nc2ccccc21	none
CCOC(=O)Nc1ccc(N2CCOCC2)c(S(=O)(=O)N2CCOCC2)c1	none
COc1ccc(NC(=O)CN(C)CC(=O)N(CC(C)C)c2c(N)n(CC(C)C)c(=O)[nH]c2=O)cc1	none (no result: NS1 inh, Shiga toxin inh, Cycloheximide cs, AmpC detergent)
Cc1ccc(-c2ccc(C(=O)O)c(C)n2)cc1	none
O=C(Nc1ccc(Cl)cn1)c1cccc2ccccc12	Cycloheximide cs 18.2, AmpC detergent inconclusive (no result: Shiga toxin inh)
C=CCN1CC(C(=O)N(CCCN(C)C)C(=O)NCC)CC2c3cccc4[nH]cc(c34)CC21 (stereo not drawn)	none (no result: NS1 inh, AmpC detergent, AmpC inh no detg)
CC(C)c1onc(C(=O)N2CCN(c3ccc(F)cc3)CC2)c1[N+](=O)[O-]	none
Cc1ccc(C(=O)N/N=C/c2cc(Br)ccc2O)cn1	Cycloheximide cs 16 (no result: Shiga toxin inh)
CCCCC(=O)Nc1ccc(C(=O)c2ccccc2)cc1	Shiga toxin inh 49, Cycloheximide cs 35
CCCn1c(N)c(N(CCOC)C(=O)Cc2ccc(S(=O)(=O)N3CCOCC3)s2)c(=O)[nH]c1=O	none (no result: NS1 inh, Shiga toxin inh, Cycloheximide cs)
COc1ccc(CCn2c(C)cc(C(=O)COC(=O)c3ccc(NC(=O)CC#N)cc3)c2C)cc1	AmpC inh no detg 18µM
O=C(Cn1ccc2cc(S(=O)(=O)N3CCCCCC3)ccc21)NCCc1ccccc1Cl	none (no result: NS1 inh, Shiga toxin inh, Cycloheximide cs, AmpC inh no detg)
O=C(NCc1ccncc1)c1cncc(Br)c1	none
Cc1ccc(N2C(=O)N(CC(=O)Nc3ccc(F)c(F)c3)C(=O)C2C)cc1 (stereo not drawn)	none (no result: NS1 inh, Shiga toxin inh, Cycloheximide cs)
COc1ccc(CCNC(=O)C2=COCCO2)cc1	Shiga toxin inh 65.7, Cycloheximide cs 24.4
